The list is not random: actives were taken first. Their share in the collection is about 21%.
NS1 function inh: blocks influenza NS1 protein function. Potency, µM (highest dose often 46.1 µM), for the others: at the top dose activity, positive = more growth. actives 0.4% (n = 270,000). AID 2326; calls by dose curve; also: potency is read from the fitted curve at half-maximal effect; actives are rising curves; nearly all actives have a fitted effect of over 50% in size
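Recovery from NS1-induced slow growth read by OD600 in budding yeast switched to galactose assay medium (pH 6.0, -URA) at 1:100 dilution. Compound 23 nl per well; the matching strain lacking NS1 serves as control.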
Shiga toxin inh: Shiga toxin inhibition | inhibition, % at 38.7 µM | actives 9.2% (n = 290,000) | AID 2315 | Vero cells, Shiga toxin protein synthesis inhibition reporter; in the data active = inhibition mostly above about 28%, no sharp cut-off; inactive = mostly below about 43%; also: 0% is about no effect
CHX counter: counter-screen hit for Shiga toxin inhibitors, cycloheximide; cell reporter, cycloheximide protein synthesis inhibition counterscreen; actives 12% (n = 300,000); max response, %; in the data active = max response mostly above about 13%, no sharp cut-off; inactive = mostly below about 14%; also: read at 38.3 µM for the half of the compounds with a filed dose; 0% is about no effect
Pf growth 96h: inhibits malaria parasite growth, 96 h; P. falciparum luciferase reporter growth, 96 h; Potency, µM (top dose mostly 28.7 µM), without a hit: at the top dose activity change, negative = inhibition, most hits filed as inhibitors; actives 6.9% (n = 320,000); also: potency is read from the fitted curve at half-maximal effect; % is scaled to controls: 0 for no effect and ±100 for the full control effect
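Two-generation exposure (96 h) targets delayed-death phenotype. Reporter parasites carrying integrated firefly luciferase, in red cells at 2% hematocrit and 0.05% parasitemia final, kept at 37 C, 5% CO2; luminescence loss indicates inhibition.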
Pf growth 48h: inhibits P. falciparum growth in the first generation, 48 h | P. falciparum luciferase growth in erythrocytes, 48 h | Potency, µM (highest dose often 28.7 µM), without a hit: top-dose activity change, negative = inhibition, most hits filed as inhibitors | actives 5.9% (n = 310,000); also: potency is read from the fitted curve at half-maximal effect; % is scaled to controls: 0 for no effect and ±100 for the full control effect
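Luminescence readout; reporter = integrated firefly luciferase in P. falciparum. RBC culture at 2% hematocrit, 0.1% parasitemia final, 37 C/5% CO2; decreased signal taken as growth inhibition.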
SARS PLpro yeast-1: inhibitors of SARS-CoV papain-like protease in yeast | S. cerevisiae expressing SARS-CoV PLpro, growth rescue | Potency, µM (doses to about 32.9 µM), inactives show at the highest dose activity, positive = growth rescue, most hits filed as activators | actives 0.19% (n = 330,000); calls by dose curve; also: potency is read from the fitted curve at half-maximal effect; 0% is about no effect; nearly all actives have a fitted effect of over 55% in size
SARS PLpro yeast-2: Rescues yeast growth by inhibiting SARS-CoV PLpro; shares compounds with SARS PLpro yeast-1; yeast expressing SARS-CoV PLpro, growth phenotype rescue; calls only; actives 19% (n = 1,000); call rule not given here
* = called active by the depositor; i = inactive; ? = inconclusive; . = no result given; + = active, no number; [ ] = remark or other dose. Unless noted, calls follow the shape of the dose curve; as a rule, active = well fitted inhibition curve with a large enough effect; inconclusive = small, poorly fitted or top-dose-only effect, or another doubt; inactive = no such curve, though single readings can be large or run the other way.

SMILES	NS1 function inh	Shiga toxin inh	CHX counter	Pf growth 96h	Pf growth 48h	SARS PLpro yeast-1	SARS PLpro yeast-2
CCc1ccccc1NC(=O)c1ccc(S(=O)(=O)N2CCCC2)cc1	-2%	-7	-7	-12%	9%	-2%	.
O=C(CSc1ccc(-c2ccncc2)nn1)c1ccccc1	.	23	2	33%	9%	-4%	.
CCC(=O)NC(c1cccs1)c1cc([N+](=O)[O-])c2cccnc2c1O (stereo not drawn)	-23%	-11	-3	23%	?	?	i
COc1ccc(/C=N/NC(=O)c2cccc([N+](=O)[O-])c2)cc1OS(=O)(=O)c1ccc(C)cc1	-9%	40	4	-30%	?	3%	.
Cc1cc(C)n(-c2nc(N(C)C)nc(N(C)C)n2)n1	-1%	13	-1	-6%	?	19%	.
O=C(CSc1nnc(-c2ccccc2O)n1Cc1ccccc1)NNC(=O)c1ccccc1O	10%	-8	0	42%	13%	6.3µM*	+
CCCCC(=O)NNC(=S)NC(=O)CCC	-2%[9.22 µM]	-2	13	?	-24%	16µM*	i
CNC(=S)N/N=C(\C)c1ccc2c(c1)OCCO2	3%	36	19*	12%	33%	?	+
CC(=O)N/C(=C/c1ccccc1)C(=O)NC(Cc1ccccc1)C(=O)O (stereo not drawn)	-10%	-2	-2	-7%	8%	?	i
O=C(CSc1nccc(=O)[nH]1)NN(c1ccccc1)c1ccccc1	8%	-10	-4	41%[1.15 µM]	17%[1.15 µM]	0%	.
c1ccc2c(CCNCc3ccc4c(c3)OCO4)c[nH]c2c1	9%	-7	-1	73%	?	?	i
CN1C(=O)/C(=C2/C=CC=CN2C)OC1=S	-109%	28	15	15%	-2%	?	?
Cc1ccc(NC(=O)c2ccccc2Br)cc1S(=O)(=O)N(C)C	.	41	13	?	?	0%	.
COc1ccc(C2CC(c3ccccc3)=NN2C(=O)CN2CCN(Cc3ccccc3)CC2)cc1 (stereo not drawn)	.	-3	1	?	?	4%	.
CC(=O)N[C@@H](Cc1c[nH]c2ccccc12)C(=O)NC1CC1	5%	-5	-2	7%	0%	1%	.
O=C(CN1C(=O)NC2(CCCC2)C1=O)N1CCN(S(=O)(=O)c2cccc(F)c2)CC1	-3%	-27	1	20%	3%	.	i
O=C(NCCc1ccc(Cl)cc1)/C(=C/c1cccnc1)NC(=O)c1ccccc1	5%	16	-2	?	-3%	16µM*	i
CNC(=S)N/N=C/C1=CCC2CC1C2(C)C (stereo not drawn)	-11%	-2	-6	4.1µM*	5.9µM*	13µM*	+
COc1cc(NC(=O)c2cccc([N+](=O)[O-])c2C)ccc1NC(=O)c1ccco1	19%	72*	19*	0%	24%	2.8µM*	i
CCCN1C/C(=C/c2ccc3c(c2)OCO3)C(=O)/C(=C/c2ccc3c(c2)OCO3)C1	11%	6	7	1.9µM*	0%	14µM*	i
C/C(=N\NC(=O)CN1CCN(S(=O)(=O)c2ccc(C)cc2)CC1)c1cccnc1	-5%	12	-3	18%	6%	3.2µM*	i
COC(=O)[C@]1(C)N[C@H](CN(C)C(=O)Nc2ccccc2)[C@@H]2C(=O)N(Cc3ccccc3)C(=O)[C@@H]21	.	.	.	.	.	-2%	.
O=C(N=C1SC2CS(=O)(=O)CC2N1Cc1ccc(Cl)cc1)C1CC1 (stereo not drawn)	4%	-4	-2	13%	4%	1%	.
CS(=O)(=O)N(CC(=O)Nc1ccc(Br)cc1)C1CCCCC1	-18%	-16	-1	0%	0%	?	.
O=C(Nc1ccc(Cl)c(S(=O)(=O)N2CCCCC2)c1)c1ccncc1	.	.	.	7.4µM*	?	5µM*	i
SMILES	NS1 function inh	Shiga toxin inh	CHX counter	Pf growth 96h	Pf growth 48h	SARS PLpro yeast-1	SARS PLpro yeast-2
Cc1cccc(N2CCC(N3CCN(C4CCCCC4)C(CCO)C3)CC2)c1C (stereo not drawn)	2%	39	9	3%	-4%	-2%	.
CCC(=NNC(=O)c1ccc2c(c1)nc(C)n2CC)c1cc(F)ccc1O	.	.	.	.	.	10µM*	i
CC(C)c1ccc(NC(=O)CN2C(=O)NC3(CCCC3)C2=O)cc1	18%	12	0	33%	17%	3.5µM*	i
Cc1cc(Cl)ccc1NC(=O)NC1CCN(S(=O)(=O)c2ccc(F)cc2)CC1	9%	2	-5	?	.	?	?
Cn1cccc1C(=S)N=P(C1CCCCC1)(N1CCOCC1)N1CCOCC1	-12%	-14	-1	8.3µM*	.	2.8µM*	i
COC(=O)CSc1nnc(-c2ccoc2C)n1-c1ccc(OC)cc1	-56%	-7	-3	?	6%	-7%	.
COc1cc(NS(=O)(=O)c2ccc(NC(=O)COc3ccc(C)cc3)cc2)nc(OC)n1	-22%	13	-2	15%	?	11µM*	i
CCOC(=O)c1cnc2ccc(C(=O)OC)cc2c1NCCCN1CCOCC1	-7%	8	-2	?	0%	9%	.
Cc1noc(C(=O)NCc2ccccc2)c1Cl	-14%	-19	0	-1%	.	3%	.
COc1ccccc1NC(=O)C(C)OC(=O)C1COc2ccccc2O1 (stereo not drawn)	.	.	.	-5%	19%	-12%	.
COc1cc(C(=O)NC2CCN(Cc3nnnn3Cc3cccs3)CC2)cc(OC)c1OC	-9%	14	-2	.	.	4µM*	i
O=C(CSc1nnc(CNC(=O)c2ccccc2)o1)NCCc1ccccc1	14%	22	14	?	21%	4%	.
CCN(CC)c1ccc(C=Nc2ccccc2)c(O)c1	-2%	35	5	?	?	-1%	.
COc1ccc(/C=C/C(=O)Nc2cc(C)nn2-c2nc3ccccc3[nH]2)cc1	-8%	27	21	?	?	-13%	.
Cc1cc(C)nc(SCc2ccc(C(=O)N/N=C/c3cccc(O)c3O)cc2)n1	-7%	-60	17*	4.7µM*	10µM*	3.2µM*	+
CCOc1ccc(NC(=O)NC2CCOC(C)(C)C2)cc1 (stereo not drawn)	-8%	-19	-3	3%	?	?	i
COc1ccc(-c2csc(NC(=O)c3c(C)noc3C)n2)cc1F	.	.	.	?	35%	6%	.
O=C(CSc1nnc(-c2ccccc2)n1Cc1ccccc1)NNC(=O)c1ccccc1O	11%	-9	6	2%	23%	5µM*	i
COc1cc(C(=O)OC(C)C(=O)NC2CCCCC2C)c([N+](=O)[O-])cc1OC (stereo not drawn)	.	.	.	7%	-7%	1%	.
